Results: PubChem BioAssay AID1220 (Sanford-Burnham Center for Chemical Genomics, 2008)
Screen size: about 190,000 compounds; about 1,300 (0.68%) were called active. Cut-off read from the data, not from the text of the source: active = inhibition above about 50%; inactive = the rest. This excerpt belongs to a sample that is enriched for actives.

target: Mannose-6-phosphate isomerase (Homo sapiens) (UniProt P34949); test: MPI inhibition at elevated mannose 6-phosphate – biochemical, fluorescence intensity, high mannose 6-phosphate, primary screen (AID 1220); settings: recombinant PMI enzyme, coupled fluorescence intensity; at 20 µM; stronger effect = higher value
Sequence (P34949 whole entry, looked up): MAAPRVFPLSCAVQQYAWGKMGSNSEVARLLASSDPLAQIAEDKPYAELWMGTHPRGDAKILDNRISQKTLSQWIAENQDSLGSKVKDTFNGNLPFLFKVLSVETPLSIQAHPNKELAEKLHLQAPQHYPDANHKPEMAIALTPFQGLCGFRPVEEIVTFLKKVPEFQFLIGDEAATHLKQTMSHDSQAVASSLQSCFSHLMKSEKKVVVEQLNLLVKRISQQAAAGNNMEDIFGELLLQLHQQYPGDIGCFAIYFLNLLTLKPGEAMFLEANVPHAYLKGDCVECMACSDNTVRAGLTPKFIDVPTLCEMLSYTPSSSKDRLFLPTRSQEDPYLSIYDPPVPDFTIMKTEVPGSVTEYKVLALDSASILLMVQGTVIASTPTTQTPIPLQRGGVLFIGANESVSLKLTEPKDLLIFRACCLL

inhibition, inactive:
COc1ccc(C2CC(c3ccc(OC)cc3)n3nc(NC(=O)c4ccco4)nc3N2)cc1 (stereo not given) 3.4%
COc1cccc2c1OCC(C(=O)OCc1cccnc1)=C2 3.9%
COCc1cc(C)nc(N/N=C/c2ccc(-c3cc(C(=O)O)ccc3Cl)o2)c1C#N -8.6%
COCc1cc(C)nc(N/N=C/c2ccc(-c3ccc(C(=O)O)c(Cl)c3)o2)c1C#N -2.9%
O=C1CCc2cc(S(=O)(=O)NC(C(=O)N3CCN(c4ccccn4)CC3)c3ccccc3)ccc2N1 (stereo not given) -3.8%
CNCC/C=C1/c2ccccc2CSc2ccccc21 14.2%
COc1ccc(N2CCC(CNC(=O)Nc3ccc(Cl)cc3)C2)cc1 (stereo not given) 46.2%
CCOc1ccc(NC(=O)NCC2CCN(c3ccc(OC)cc3)C2)cc1 (stereo not given) 22.5%
COc1ccc(NC(=O)NCc2ccncc2)c(OC)c1 3.6%
CCNC(=O)Nc1ccc(OC)cc1OC -3.8%
CCSc1nnc(NC(=O)C(C)(C)C)s1 2%
CCO[C@@H]1OC(C(=O)NCc2ccccc2)=C[C@H](C2CC2)[C@H]1CCCO -7.4%
Cc1nc(N)[nH]c(=O)c1CCC(=O)OCC(C)C -23.1%
Nc1ccc2nc(-c3ccccc3)sc2c1 26.8%
Nc1c([N+](=O)[O-])c(=O)sc2ccccc12 -0.6%
Cc1c(C(=O)NCCc2ccc(S(N)(=O)=O)cc2)cccc1[N+](=O)[O-] -0.5%
CCCN1C/C(=C/c2cccc([N+](=O)[O-])c2)C(=O)/C(=C/c2cccc([N+](=O)[O-])c2)C1 -2.8%
COc1ccc(N2CSC3=C(C#N)C(c4cccc(OC)c4OC)CC(=O)N3C2)cc1 (stereo not given) -24.3%
N#CC1=C2SCN(Cc3ccco3)CN2C(=O)CC1c1ccccc1F (stereo not given) 15%
Cc1ccc(/C=C/C(=O)O)cc1S(=O)(=O)NCCCC(=O)O 0.6%
O=C(CCN1C(=O)C2C3C=CC(C3)C2C1=O)N1CCN(c2ccc([N+](=O)[O-])cc2)CC1 (stereo not given) 21.6%
CCC(=O)Nc1nc2nc(-c3ccccc3)cc(-c3ccccc3)n2n1 0.3%
Cc1ccc(O)c(NC(=S)NC(=O)/C=C/c2ccco2)c1 -3.9%
Cc1cc(=O)oc2cc(OCc3ccc(C(=O)N4CCN(c5ccccc5)CC4)cc3)ccc12 10.2%
CCC(C)NC(=O)CNC(=S)N(Cc1ccccc1F)C1CCCCC1 (stereo not given) 6.1%
COc1ccc(NC(=O)CSc2nnc(-c3cccnc3)n2Cc2ccco2)c(OC)c1 8%
c1ccc(OCCN2CCN(Cc3nc(-c4ccc5c(c4)OCO5)no3)CC2)cc1 -4.3%
O=C(CC1Nc2cccc3cccc(c23)NC1=O)Nc1ccccc1 (stereo not given) 39%
CC(=O)Nc1ccc(NC(=O)CC2Nc3cccc4cccc(c34)NC2=O)cc1 (stereo not given) -5.1%
Brc1ccc(/C=N/c2nc3ccccc3n2CCN2CCOCC2)cc1 9.4%
C=CCn1c(=NC(=O)c2ccc(S(=O)(=O)N3CCc4ccccc4C3)cc2)sc2cc(S(N)(=O)=O)ccc21 1.8%
C#CCn1c(=NC(=O)c2ccc(S(=O)(=O)N3CCCc4ccccc43)cc2)sc2cc(S(N)(=O)=O)ccc21 20.9%
N/C(=N\OC(=O)Oc1ccccc1)c1cccc([N+](=O)[O-])c1 -8.6%
CCOC(=O)c1cc(NC(=O)Nc2ccccc2OC)c(C)nc1C 6%
CCCCCn1c(N)c(-c2nc3ccccc3o2)c2c([N+](=O)[O-])nn(C)c(=O)c21 -0.9%
Cc1noc2ncnc(Oc3ccccc3Cl)c12 0%
COc1cccc(CN(C)C(=S)Nc2cccc(C)c2)c1 0.1%
Cc1ccc(NCC(=O)N/N=C\c2ccc([N+](=O)[O-])o2)cc1 -1.6%
Cc1ccc(NCC(=O)N/N=C\c2cccc(O)c2)cc1 18.7%
Cc1ccccc1OCC(=O)N/N=C/c1cc2ccccc2nc1Cl 9.1%
O=C(CN1CCCCC1)N/N=C/c1cc2ccccc2nc1Cl -10.7%
O=C(CN1CCOCC1)N/N=C/c1cc2ccccc2nc1Cl 15.9%
O=C(COc1cccc(Cl)c1)N/N=C\c1cc2ccccc2nc1Cl -3.2%
COC(=O)c1ccc2c(=O)n(CC3CCCO3)c(SCC(=O)NCCc3ccc(S(N)(=O)=O)cc3)nc2c1 (stereo not given) -2.9%
Cc1c(C(=O)OCC(=O)Nc2ccc3c(c2)OCO3)cccc1[N+](=O)[O-] 16.9%
COc1cccc(CN(C)C(=O)c2cccnc2SC)c1OC -6.5%
CCOC(=O)c1ccc(S(=O)(=O)Nc2ccc3cn[nH]c3c2)cc1 24.1%
CC(=O)N(C)C1=C(N2CCOCC2)C(=O)c2ccccc2C1=O 33.1%
Nc1cc(=O)[nH]c(SCC(=O)Nc2cccc(Cl)c2Cl)n1 4.4%
O=C(NCC(F)(F)F)Nc1ccccn1 -4.8%
COCCn1c(=O)[nH]c2cc(C(=O)NCCCN3CCN(c4ccc(F)cc4)CC3)ccc2c1=O -12.2%
CCC(C)C(=O)N1c2ccccc2C(=C2SC(C(=O)OC)=C(C(=O)OC)S2)C(=S)C1(C)C (stereo not given) 48.7%
C/C(CC(=O)Nc1ccc(Cl)c(C(F)(F)F)c1)=N\NC(=O)c1cc2ccccc2cc1O -5.7%
Cc1cc(S(=O)(=O)Nc2ccc(N(C)C)cc2)c(C)s1 10.9%
COc1ccc(C(=O)ON=C2C=C(C)C(=O)C(C)=C2)cc1 40.1%
Fc1ccc(N2CCN(C3=Nc4cccc5cccc3c45)CC2)cc1 32.1%
CC(=O)Nc1nc(C(=O)O)cs1 6.8%
Nc1ccc(C2=Nc3cccc4cccc(c34)N2)cc1 23.6%
COC(=O)c1c(C)[nH]c(O)c1C=Nc1ccc(C#N)cc1 1.7%
O=C1NC(=S)S/C1=C\c1ccc(SCc2ccco2)o1 7.7%
CCOC(=O)c1nn(-c2ccccc2F)c2nc(-c3ccco3)c(C#N)c(=O)n12 -13.6%
Oc1c(Cl)cc(Cl)cc1C=Nc1ccccc1N1CCCC1 33.7%
CC1CC(C)CN(CC(=O)c2cccs2)C1 (stereo not given) -20.3%
COc1ccc(Cc2nc(-c3ccc(-n4cccc4)cc3)no2)cc1 -0.1%
Cc1cccc(COCC(CC(C)C)N2CCN(C(=O)c3ccc(C(F)(F)F)cc3)CCC2=O)c1 (stereo not given) -9%
Cc1ccc(O)c(C=Nc2cc(C)ccc2O)c1 23.3%
CCC(=O)c1ccc(OCC(O)CN2CCOCC2)cc1 (stereo not given) 6.8%
COc1cccc(C(c2sc3nc(C)nn3c2O)N2CCc3ccccc3C2)c1 (stereo not given) 42.6%
Cc1cc(N2CCCCC2)ccc1[N+](=O)[O-] 44.8%
COc1ccc(NC(=O)CSCc2ccc(C)cc2)cc1 1.9%
S=C(Nc1cccc2ccccc12)N1CCN(c2ncccn2)CC1 33.6%
CCN(CC)C(=S)SCC(=O)c1ccccc1 7.7%
Oc1ccc2ccccc2c1C1Nc2cccc3cccc(c23)N1 10.6%
COCCNC(=O)CN1CCN(Cc2cccc(Cl)c2)C1=O 10.3%
N#Cc1c2c(c(NCc3cccnc3)n3c1nc1ccccc13)CCC2 11.3%
Cc1ccc(-c2nc3c(c(=O)c4ccccc4n3C)c(=O)n2-c2ccccc2)cc1 0.4%
CC1=C(C(=O)Nc2ccccc2)C(c2cccs2)NC(=O)N1 (stereo not given) -0.7%

inhibition, active:
COCc1cc(C)nc(N/N=C/c2ccc(-c3ccc(Cl)cc3[N+](=O)[O-])o2)c1C#N 55.9%
COc1ccc(N2CCC(CNC(=O)Nc3ccc(C)c(C)c3)C2)cc1 (stereo not given) 52.6%
COc1ccc(N2CCC(CNC(=O)Nc3ccc(OC)cc3OC)C2)cc1 (stereo not given) 55.7%
Nc1ccc2c(c1)sc1ccccc12 55.2%
COc1ccc2ccccc2c1C1CC(=O)N2CN(Cc3ccco3)CSC2=C1C#N (stereo not given) 62.9%
N#CC1=C2SCN(Cc3ccco3)CN2C(=O)CC1c1cccc2ccccc12 (stereo not given) 68.8%
O=C(CC1Nc2cccc3cccc(c23)NC1=O)Nc1ccc(F)cc1 (stereo not given) 54%
C=CCn1c(=NC(=O)c2ccc(S(=O)(=O)N3CCCc4ccccc43)cc2)sc2cc(S(N)(=O)=O)ccc21 59.2%
Cc1ccc(NCC(=O)N/N=C/c2cc3ccccc3nc2Cl)cc1 57.6%
O=C(CNc1ccc2ccccc2c1)N/N=C/c1cc2ccccc2nc1Cl 67.5%
Cc1ccc(NCC(=O)N/N=C/c2cc(O)ccc2[N+](=O)[O-])cc1 57.6%
CC1=C(C(=O)Nc2ccccc2)C(c2ccccc2[N+](=O)[O-])NC(=O)N1 (stereo not given) 53.3%
COC(=O)C1=C2SC(C)C(=O)N2C(N)=C(C#N)C1c1ccc(OC)c(OC)c1 (stereo not given) 51.3%
CCN(CC)c1ccc(C=Nc2ccccc2)c(O)c1 61.8%
CC(C)c1ccc(-n2nc3ccc(N)cc3n2)cc1 55.8%
COn1c(C)c(C(C)=O)c2c3nonc3ccc21 58%
O=C(NCc1ccccc1)C1=C[C@@H](c2ccccc2)C[C@@H](OCc2ccc(CO)cc2)O1 61.7%
CCC(=O)N(C1=C(NC(C)C)C(=O)c2ccccc2C1=O)C(C)C 58.2%
